PubChem BioAssay
Several values for one entry are separate records, joined by “and”; a condition that tells them apart may be missing. Identical values can stand only once. Activity calls are given as the source filed them.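 The calls were made as follows, unless noted: active = inhibition at or above 50% relative to wild type and mutant plate controls; inactive = inhibition below 50%.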

How the values were obtained:
[1] = inhibitors of TNFa-induced NFkB p65 translocation, primary screen, imaging, HUVEC, MLSMR starter and 10KST1 sets (AID 438;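 active = inhibition above 20% together with a positive visual image hit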;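 also: compound added about 3h40 before a 20 min TNFalpha stimulation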;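 as to inhibition: signal is the nuclear over cytoplasmic p65 intensity ratio per well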); conditions: HUVEC TNFa-induced p65 nuclear translocation; cell count: measured here: nuclei count (cytotoxicity indicator), at 2.08 µM; inhibition: at 2 µM, stronger effect = higher value, 0% TNFa-plus-vehicle, 100% no-TNFa wells
[2] = inhibitors of mutant huntingtin aggregation, primary screen, imaging, exon1htt(103Q)mCFP cells, high-content imaging (AID 483;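 active = visual image review flags a hit and inhibition of aggregation exceeds 20%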;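 also: compound exposure lasted 3 days before fixation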;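 as to nuclei count: percent of the per-plate median nuclei count of sample wells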); conditions: exon1htt(103Q)mCFP cell line, aggregate imaging, at 2 µM; inhibition of aggregation: stronger effect = higher value; nuclei count: measured here: cell count, toxicity
[3] = inhibitors of E-selectin induction by TNFa, primary screen, imaging, HUVEC, immunofluorescence, MLSMR starter and 10KST1 sets (AID 487;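 active = visually confirmed hit in the image check and inhibition above 20%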;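 as to inhibition: signal is fraction of cell area covered by stained E-selectin grains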;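 as to nuclei count: 100% = median nuclei count of all wells on the same plate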); conditions: HUVEC TNFalpha-induced E-selectin immunofluorescence imaging, at 2 µM; inhibition: stronger effect = higher value; nuclei count: measured here: cell number, toxicity
[4] = DUSP6 inhibitors restoring Erk phosphorylation by chemical complementation, primary imaging in DUSP6-transfected HeLa (AID 609;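 active = compounds giving at least 50% inhibition in the cell-based MKP-3 phosphatase rescue imaging test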;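 as to inhibition: phospho-Erk level distribution per well compared with pooled transfected vehicle control wells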); conditions: HeLa MKP-3 transfected, phospho-Erk imaging KS statistic, at 10 µM, cells stimulated with TPA for 15 min
[5] = target: Dual specificity protein phosphatase 6 (Homo sapiens) (UniProt Q16828); experiment: as above; conditions: HeLa MKP-3 transfected, phospho-Erk imaging KS statistic; at 10 µM; stronger effect = higher value; cells stimulated with TPA for 15 min
[6] = target: Voltage-gated potassium channel subunit beta-2 (Rattus norvegicus) (UniProt P62483); experiment: KvBeta enzyme negative modulators, primary screen, biochemical, NADPH fluorescence (AID 622;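 active = fluorescence slope higher than the sample average by over 3 SD, cut at about -0.22 in these data, passing the limit was not always enough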;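 also: slope of raw intensity against log time taken from 70 to 1610 s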); conditions: recombinant KvBeta, 4-cyanobenzaldehyde reduction, at 10 µM, stronger effect = higher value
[7] = target: Voltage-gated potassium channel subunit beta-2 (Rattus norvegicus) (UniProt P62483); experiment: KvBeta positive modulators, primary screen, biochemical, NADPH fluorescence (AID 623;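 active = NADPH fluorescence slope more negative than the mean of all samples by about 3 SD, 99.7% confidence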;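 also: fluorescence intensity change per second fitted from 20 to 320 s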); conditions: Recombinant KvBeta, NADPH fluorescence decrease slope, 10 min; at 10 µM; stronger effect = lower value
[8] = target: Alpha-2C adrenergic receptor (Homo sapiens) (UniProt P18825); experiment: modulators of alpha2C/GIRK thallium flux, primary screen, cell-based, HEK293 alpha2C/GIRK1/2 (AID 624;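 active = fluorescence slope after compound addition differing from the mean of all screened samples at 99.7% confidence, in either direction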;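 also: slope of fluorescence ratio to pre-addition baseline per second over 15 to 24 s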); conditions: thallium flux BTC fluorescence, at 10 µM, actives lie on both sides
[9] = inhibitors of larval lipid processing in zebrafish, primary screen, whole organism, PED6 fluorescence, gall bladder and intestine (AID 686;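 active = a full or partial loss of lipid-probe fluorescence in the fish gall bladder, intestine or both, judged by eye; inactive = no fluorescence loss, or compound toxic to the fish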;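 also: larvae 5 to 7 days old with five fish per well; signal comes from phospholipase A2 cleavage of quenched PED6 carried via bile; overnight exposure to compound and PED6 before scoring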); conditions: Zebrafish larvae PED6 lipid processing, fluorescence scoring; screened at 20 µM (by protocol)
[10] = inhibitors of Chlamydomonas gravitaxis, primary screen, whole organism, Chlamydomonas reinhardtii, WT vs cilia-less mutant, absorbance, 96-well (AID 463189); conditions: OD600 absorbance, 2 days, at 10 µM, stronger effect = higher value;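 also: 0% = wild type cc124 cells in DMSO and 100% = ciliumless bld1 mutant cells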
[11] = inhibitors of Sendai virus-induced IRF3 signaling, primary screen, TLR/RLR signaling modifier project, cell-based, Sendai virus stimulus, luciferase, 10K MLSCN set (AID 602276;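 active = inhibition at or above 50% at 10 µM; inactive = inhibition below 50%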;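 also: firefly luciferase from ISG56 promoter only with Renilla not read in this screen; 0% = Sendai virus plus DMSO and 100% = medium plus DMSO without virus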); conditions: HEK293 RL24 IRF3 luciferase reporter, at 10 µM, stronger effect = higher value
[12] = inhibitors of poly I:C-induced TLR3 signaling, primary screen, cell-based, poly I:C stimulus, luciferase, 10K MLSCN set (AID 602277;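 active = inhibition of the reporter signal at or above 50%; inactive = inhibition below 50%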); conditions: HEK293-TLR3 RL24 IRF3 luciferase reporter, at 10 µM, stronger effect = higher value
[13] = measured here: cell density z-score
[14] = measured here: nuclear c-Myc green intensity z-score
[15] = measured here: nuclear pErk red intensity z-score, stronger effect = higher value

Alpha-2C adrenergic receptor (Homo sapiens), sequence (P18825 whole entry, looked up): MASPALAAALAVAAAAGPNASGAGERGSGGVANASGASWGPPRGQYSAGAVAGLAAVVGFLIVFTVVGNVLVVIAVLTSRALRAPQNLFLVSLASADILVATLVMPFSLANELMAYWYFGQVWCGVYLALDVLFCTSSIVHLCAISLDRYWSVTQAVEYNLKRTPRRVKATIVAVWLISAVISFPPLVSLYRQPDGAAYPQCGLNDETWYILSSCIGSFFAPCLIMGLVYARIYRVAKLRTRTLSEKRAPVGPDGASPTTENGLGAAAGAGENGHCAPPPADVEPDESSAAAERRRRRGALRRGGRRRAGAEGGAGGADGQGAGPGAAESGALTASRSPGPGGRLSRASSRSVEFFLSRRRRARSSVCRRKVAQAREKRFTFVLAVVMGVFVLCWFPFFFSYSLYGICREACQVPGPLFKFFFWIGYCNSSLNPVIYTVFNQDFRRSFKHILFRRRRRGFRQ
Voltage-gated potassium channel subunit beta-2 (Rattus norvegicus), sequence (P62483 whole entry, looked up): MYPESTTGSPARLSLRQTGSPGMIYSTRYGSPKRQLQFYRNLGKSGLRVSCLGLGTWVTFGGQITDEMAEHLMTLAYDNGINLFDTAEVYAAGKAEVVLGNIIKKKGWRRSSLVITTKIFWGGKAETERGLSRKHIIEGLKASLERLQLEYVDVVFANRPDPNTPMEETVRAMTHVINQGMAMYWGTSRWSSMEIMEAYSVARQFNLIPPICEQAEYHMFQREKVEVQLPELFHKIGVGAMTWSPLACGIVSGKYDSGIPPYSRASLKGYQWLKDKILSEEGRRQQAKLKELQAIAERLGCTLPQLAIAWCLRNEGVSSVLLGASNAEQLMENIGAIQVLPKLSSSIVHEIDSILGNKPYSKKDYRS
Dual specificity protein phosphatase 6 (Homo sapiens), sequence (Q16828 whole entry, looked up): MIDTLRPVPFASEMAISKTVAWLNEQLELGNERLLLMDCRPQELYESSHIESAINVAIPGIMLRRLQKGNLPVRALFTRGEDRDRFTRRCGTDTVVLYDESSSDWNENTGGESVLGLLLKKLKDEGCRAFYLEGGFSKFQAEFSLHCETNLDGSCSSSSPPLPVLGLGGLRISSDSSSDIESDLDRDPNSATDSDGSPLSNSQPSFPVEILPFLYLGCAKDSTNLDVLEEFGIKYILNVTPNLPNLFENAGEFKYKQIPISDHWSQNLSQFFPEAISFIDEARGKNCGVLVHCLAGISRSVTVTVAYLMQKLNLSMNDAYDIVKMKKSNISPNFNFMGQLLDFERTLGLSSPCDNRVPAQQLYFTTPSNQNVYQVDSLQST

SMILES	cell count [1]	inhibition [1]	inhibition of aggregation [2]	nuclei count [2]	inhibition [3]	nuclei count [3]	z-score [4, 13]	z-score [4, 14]	z-score [4, 15]	inhibition [5]	fluorescence slope [6]	NADPH fluorescence slope [7]	slope [8]	outcome [9]	inhibition [10]	inhibition [11]	inhibition [12]
C[C@]12CCC(=O)C=C1CC[C@@H]1[C@@H]2[C@@H](O)C[C@@]2(C)[C@H]1CC[C@]2(O)C(=O)COC(=O)CCC(=O)O	638 and 636	1.3% (inactive) and -6.2% (inactive)	-14.6% (inactive) and 5.9% (inactive)	81.4% and 75.3%	-73.5% (inactive) and -140% (inactive)	113% and 141%	-0.295 and 0.975	-0.899 and -0.385	-0.0646 and -0.0458	7.39% (inactive) and 11.3% (inactive)	-0.492 (inactive) and -0.463 (inactive)	-9e-05 (inactive) and -1.6e-05 (inactive)	0.00441 (inactive) and 0.00453 (inactive)	inactive	1.85% (inactive) and -7.48% (inactive) and -3.81% (inactive)	5.11% (inactive) and 1.12% (inactive)	30.2% (inactive) and 30.8% (inactive)
CC(=O)O[C@]1(C(C)=O)CC[C@H]2[C@@H]3C=C(C)C4=CC(=O)CC[C@]4(C)[C@H]3CC[C@@]21C	697	-4.5% (inactive)	-13.2% (inactive)	103%	-91% (inactive)	125%	0.989	-0.815	-0.896	7.39% (inactive)	-0.492 (inactive)	-2e-05 (inactive)	0.00287 (inactive)	inactive	1.32% (inactive)	15.7% (inactive)	41% (inactive)
Cc1ccc(S(=O)(=O)NCC(=O)OCN2C(=O)c3ccccc3C2=O)cc1	416	-4.7% (inactive)	-19.8% (inactive)	85.7%	-23.1% (inactive)	93.4%	-0.341	-0.796	0.197	7.93% (inactive)	-0.574 (inactive)	4e-05 (inactive)	0.00572 (inactive)	inactive	45.3% (inactive)	11.3% (inactive)	-3.4% (inactive)
N=c1c(C(=O)NCc2ccccc2)cc2c(=O)n3ccccc3nc2n1Cc1ccco1	365	-3.1% (inactive)	-10% (inactive)	91.6%	-250% (inactive)	133%	0.674	0.212	-1.53	9.39% (inactive)	-0.375 (inactive)	-4.7e-05 (inactive)	0.00267 (inactive)	inactive	-4.74% (inactive)	-0.117% (inactive)	19.6% (inactive)
